Source: PubChem BioAssay
Only a selection was taken, and hits are over-represented in it overall.
LmPK inh: blocks Leishmania mexicana pyruvate kinase activity; Potency, µM (highest dose often 57.5 µM), for the others: at the top dose activity change, negative = inhibition, usual class: inhibitors; purified LmPK, Kinase-Glo ATP luminescence, 1 h; 290,000 tested, 0.37% active; Q27686; active = well fitted curve in the direction sought with a large enough effect; inconclusive = small, poorly fitted or top-dose-only effect, or another doubt; inactive = no such curve, though single readings can be large; an effect the other way counts as inactive or inconclusive; also: potency is read from the fitted curve at half-maximal effect; % is scaled to controls: 0 for no effect and ±100 for the full control effect
Target sequence (Q27686 whole entry, looked up): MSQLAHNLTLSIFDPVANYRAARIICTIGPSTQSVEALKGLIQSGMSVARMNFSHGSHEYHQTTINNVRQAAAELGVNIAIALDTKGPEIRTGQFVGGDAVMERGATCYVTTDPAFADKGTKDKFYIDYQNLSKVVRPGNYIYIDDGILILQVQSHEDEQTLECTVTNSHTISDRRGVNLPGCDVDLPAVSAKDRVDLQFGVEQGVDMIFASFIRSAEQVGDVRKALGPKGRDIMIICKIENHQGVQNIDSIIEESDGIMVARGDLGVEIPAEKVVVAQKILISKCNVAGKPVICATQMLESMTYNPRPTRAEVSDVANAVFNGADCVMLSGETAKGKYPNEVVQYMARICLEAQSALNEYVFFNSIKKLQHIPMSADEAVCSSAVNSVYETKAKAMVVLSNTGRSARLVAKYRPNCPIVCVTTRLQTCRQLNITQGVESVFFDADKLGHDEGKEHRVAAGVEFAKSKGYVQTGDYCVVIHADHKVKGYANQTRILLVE
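In 50 mM imidazole pH 7.2 with 7 mM MgCl2, LmPK (0.1 nM) turned over PEP (0.5 mM) and ADP (0.1 mM) for 1 h at room temperature. Luciferase read-out of ATP.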
NS1 function inh: inhibitors of influenza NS1 protein function; AID 2326; 270,000 tested, 0.4% active; Potency, µM (titrated, usually from 46.1 µM), for the others: at the top dose activity, positive = more growth; also: potency is read from the fitted curve at half-maximal effect; actives are rising curves; nearly all actives have a fitted effect of over 50% in size
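Recovery from NS1-induced slow growth read by OD600 in budding yeast switched to galactose assay medium (pH 6.0, -URA) at 1:100 dilution. Compound 23 nl per well; the matching strain lacking NS1 serves as control.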
SARS PLpro yeast: SARS-CoV PLP inhibition in yeast. S. cerevisiae expressing SARS-CoV PLpro, growth rescue. AID 485353. Potency, µM (titrated, usually from 32.9 µM), inactives show top-dose activity, positive = growth rescue, usual class: activators. 330,000 tested, 0.19% active; also: potency is read from the fitted curve at half-maximal effect; 0% is about no effect; nearly all actives have a fitted effect of over 55% in size
Cycloheximide cs: affects cycloheximide protein synthesis inhibition readout, counter-screen; cell reporter, cycloheximide protein synthesis inhibition counterscreen; max response, %; 300,000 tested, 12% active; AID 2314; in the data active = max response mostly above about 13%, no sharp cut-off; inactive = mostly below about 14%; also: read at 38.3 µM for the half of the compounds with a filed dose; 0% is about no effect
TbPYK inhibitor: blocks Trypanosoma brucei pyruvate kinase. Q57TT1. TbPYK enzyme, Kinase-Glo Plus ATP luminescence, 45 min. Potency, µM (titrated, usually from 76.8 µM), for inactives: at the highest dose activity, negative = inhibition, usual class: inhibitors. 410,000 tested, 0.12% active; active = well fitted curve in the direction sought with a large enough effect; inconclusive = small, poorly fitted or top-dose-only effect, or another doubt; inactive = no such curve, though single readings can be large; an effect the other way counts as inactive or inconclusive; also: potency is read from the fitted curve at half-maximal effect; % is scaled to controls: 0 for no effect and ±100 for the full control effect; nearly all actives have a fitted effect of over 50% in size
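TbPYK + substrate in 50 mM TEA pH 7.2, 100 mM KCl, 10 mM MgCl2, 0.05% BSA, 0.01% Tween-20; cpd pinned; ADP 130 uM final; 45 min RT; Kinase-Glo Plus 10 min; luminescence endpoint.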
Shiga inhibitor: Shiga toxin inhibition | 290,000 tested, 9.2% active | inhibition, % at 38.7 µM | Vero cells, Shiga toxin protein synthesis inhibition reporter; in the data active = inhibition mostly above about 28%, no sharp cut-off; inactive = mostly below about 43%; also: 0% is about no effect
* marks the source's active call; other numbers are inactive results; ? = inconclusive; nt = no result shown. Unless noted, calls follow the shape of the full dose curve.

SMILES	LmPK inh	NS1 function inh	SARS PLpro yeast	Cycloheximide cs	TbPYK inhibitor	Shiga inhibitor
COc1ccc(OC)c(-n2c(-c3cccc(C)c3)n[nH]c2=S)c1	?	-8.0%	0.5%	-5.3	2.51µM*	7.8
O=Cc1ccc(OCc2ccccn2)cc1	?	-26.3%	-12.2%	21.5*	-7.1%	39.5*
C=CCc1c(C)nc(SCc2ccccc2)[nH]c1=O	1.6%	-13.4%	-2.4%	16.4*	2.0%	18.2
O=C(c1ccc2c(c1)OCO2)N1CCN(c2ccc(F)cc2)CC1	1.0%	1.0%	10.3%	18.5*	7.1%	32.7
Cc1cc(Cl)ccc1OCC(O)CNCCc1ccc(S(N)(=O)=O)cc1 (configuration not stated)	1.8%	-3.6%	2.8%	-6.4	2.7%	-2.9
O=C(/C=C/c1ccc2c(c1)OCCCO2)c1ccc2ccccc2c1O	-3.0%	5.4%	-0.9%	11.9*	-0.9%	39.6*
C=C1c2ccccc2NC(=O)N1c1ccc(OC)cc1	0.0%	2.2%	-1.1%	12.2*	2.2%	36.0
COc1cc(NC(=O)N2CCC3(CC2)Nc2ccccc2-n2cccc23)cc(OC)c1OC	nt	nt	nt	nt	1.4%	nt
CCN(C(=O)COC(=O)CCC(=O)c1cccs1)c1ccccc1	nt	nt	1.5%	nt	0.2%	nt
CSc1ccccc1NC(=O)CN(C)CC(=O)c1c(C)[nH]c2ccccc12	nt	nt	-11.9%	nt	-13.4%	nt
Cc1cc(C)nc(Nc2cccc(C(F)(F)F)c2)n1	1.5%	-10.2%	-0.6%	2.3	6.2%	14.6
O=C(N/N=C/C(Cl)=C/c1ccccc1)c1ccncc1	-3.8%	-0.7%	-2.9%	13.5	-5.1%	3.0
COc1ccc(-n2nnc(-c3nsc(NC(=O)c4cccs4)n3)c2C)cc1OC	nt	nt	nt	nt	1.3%	nt
Cc1cc(N2CCN(c3nc(-c4ccccc4)cs3)CC2)c2ccccc2n1	0.6%	-0.1%	0.5%	-2.2	-16.6%	-6.4
C/C(=N\Nc1nc(-c2ccc(C)cc2)nc2ccccc12)c1ccc([N+](=O)[O-])cc1	-0.3%	-13.0%	6.7%	7.9	nt	11.3
CC(Sc1nc(N)cc(=O)[nH]1)C(=O)Nc1nc2c(s1)CCCC2 (configuration not stated)	2.3%	2.1%	-1.8%	-3.6	-5.3%	1.2
CNc1nc(-c2ccc(Cl)cc2)cs1	-8.1%	-46.9%	-3.7%	27.5*	-0.7%	75.9*
Cc1ccc(Cn2c(CNC(=O)c3ccccc3Br)nc3cccnc32)cc1	nt	nt	nt	nt	4.0%	nt
CCC/C(C)=N/NC(=O)c1ccccc1O	-3.0%	2.1%	-0.1%	27.5*	-1.3%	104.8*
COc1ccccc1C(=O)COC(=O)CN1C(=O)NC2(CCCC2)C1=O	nt	nt	3.6%	nt	-0.8%	nt
CC(C)Nc1nc(Cl)nc(Nc2ccccc2)n1	1.6%	-4.3%	14.8%	39.0*	-0.6%	52.6*
CC1=CC(=NOC(=O)/C=C/c2ccccc2)C=C(C)C1=O	1.5%	-17.4%	-2.2%	12.6*	2.5%	22.8
Cn1c(N)c(C(=O)COC(=O)CCCc2c[nH]c3ccccc23)c(=O)n(C)c1=O	3.6%	-15.2%	14.5%	-5.4	-6.7%	-9.9
O=C(CNc1ccc2ccccc2c1)N/N=C/c1ccc([N+](=O)[O-])o1	4.6%	8.5%	-10.6%	3.3	-11.9%	15.4
COc1cccc(C(=O)Nc2nnc(-c3ccccc3)s2)c1OC	-4.9%	-21.9%	-7.9%	42.9*	-1.1%	41.0*
SMILES	LmPK inh	NS1 function inh	SARS PLpro yeast	Cycloheximide cs	TbPYK inhibitor	Shiga inhibitor
C[C@H](NC(=O)[C@@H](Cc1c[nH]c2ccccc12)NC(=O)[C@@H](N)Cc1cnc[nH]1)C(=O)N[C@@H](Cc1c[nH]c2ccccc12)C(=O)N[C@H](Cc1ccccc1)C(=O)N[C@@H](CCCCN)C(N)=O	nt	nt	nt	-3.2	nt	-3.3
Cc1ccc(OCC(=O)N/N=C/c2ccc([N+](=O)[O-])o2)cc1	-3.2%	-21.3%	-19.7%	11.6	3.3%	-4.7
COC(=O)N1CCC2(CCN(Cc3ccc(C#N)cc3)CC2)CC1	nt	nt	nt	nt	-0.9%	nt
CC(C)(C)C(=O)OC/C(N)=N/OC(=O)c1ccc(Cl)cc1	-0.6%	-53.6%	-7.1%	24.5*	1.8%	58.4
CNC/C(Cl)=N/S(=O)(=O)c1ccc(C)cc1	nt	1.4%	nt	nt	nt	nt
CC(=O)Nc1cccc(-c2csc(NCc3ccco3)n2)c1	-0.2%	4.1%	-4.1%	17.5	-0.7%	51.0*
CCc1nc2c(OCc3ccc(F)c(F)c3)cccn2c1N(C)C(=O)c1ccc(OC)cc1	nt	nt	nt	nt	0.3%	nt
N=c1n(CCN2CCOCC2)c2ccccc2n1CC(=O)c1ccc(Cl)c(Cl)c1	3.8%	-163.0%	-25.5%	24.0*	2.5%	10.6
C(=N/N1CCN(c2ccccc2)CC1)/c1ccncc1	-8.6%	-2.2%	-1.9%	17.0*	-5.1%	29.4*
